The sample as a whole holds a higher share of hits than the screen did.
ALOX12 inhib: inhibitors of human 12-lipoxygenase (ALOX12). P18054. purified 12-hLO, xylenol orange hydroperoxide absorbance. Potency, µM (titrated, usually from 57.1 µM), most hits filed as inhibitors. actives 0.12% (n = 150,000); further: nearly all actives have a fitted effect of over 55% in size
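Xylenol orange chromogenic assay: hydroperoxide from 12hLO oxidises Fe(II), giving red-shifted Fe(III)-XO absorbance. Conditions: 150 nM enzyme, 40 uM arachidonic acid, 25 mM Hepes pH 7.0, 0.01% Triton X-100, 30 min, room temperature.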
IMPase Li inh: cell-permeable IMPase inhibitors with lithium potentiation. CHO-M1 cells, IP1 TR-FRET (IP-One), carbachol + lithium. actives 0.35% (n = 210,000). Potency, µM (highest dose often 59.4 µM), actives largely listed as inhibitors;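 further: IP1 builds up when IMPase is blocked and the TR-FRET signal falls; nearly all actives have a fitted effect of over 50% in size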
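IP1 accumulation measured by competitive TR-FRET in lysed CHO-M1 cells after 30 min compound exposure at 37C, with a small lithium addition to potentiate weak responses. Hill-equation AC50 from ratio and donor-channel data.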
15-hLO-2 inh: inhibitors of human 15-lipoxygenase 2 (ALOX15B); Potency, µM (top dose mostly 57.1 µM), hits mostly inhibitors; actives 0.56% (n = 110,000); purified 15hLO-2, xylenol orange hydroperoxide absorbance; AID 881; O15296; further: nearly all actives have a fitted effect of over 60% in size
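Enzyme 50 nM, AA 45 uM, 25 mM Hepes pH 7.5 + 0.01% Triton X-100; cpd preinc 15 min RT, rxn 90 min RT; stop/detect with 200 uM XO + 300 uM Fe(II) in 50 mM H2SO4, 30 min; A573/A405.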
IMPase inh: membrane-permeable compound that blocks inositol monophosphatase | CHO-M1 cells, IP1 accumulation, HTRF TR-FRET ratio | inhibition (IP1 accumulation), % at 46.1 µM | 120,000 tested, under 10 active | AID 901; active means well fitted curve in the direction sought with a large enough effect in the signal ratio, not every such curve was filed as active; inconclusive means small, poorly fitted or top-dose-only effect, or a change in a side signal; inactive means no such curve, though single readings can be large or run the other way; the % refers to the signal ratio;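 further: cells stimulated with carbachol in lithium chloride buffer; higher means more IMPase inhibition seen as more IP1 and lower FRET ratio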
Target sequence (P97697 whole entry, looked up): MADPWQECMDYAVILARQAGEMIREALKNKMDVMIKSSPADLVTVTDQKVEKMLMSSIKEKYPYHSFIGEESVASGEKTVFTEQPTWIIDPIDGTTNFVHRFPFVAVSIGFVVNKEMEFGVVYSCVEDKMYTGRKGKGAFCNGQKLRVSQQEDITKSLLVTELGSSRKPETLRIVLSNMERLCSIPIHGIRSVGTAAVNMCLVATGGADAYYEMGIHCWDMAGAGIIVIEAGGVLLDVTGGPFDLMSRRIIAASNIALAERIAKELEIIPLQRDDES
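Measured: the HTRF emission ratio (665/620 nm) plus the 620 nm donor channel, each fitted to the Hill equation to give AC50. Cells were CHO-M1 given compounds up to 46 uM and a 30 min carbachol stimulation at 37C.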
Hits are given with their value; i = inactive; ? = inconclusive; nt = no result given; ! = a repeat was not active; [ ] = another dose, or the depositor's remark. Unless noted, the call rests on the fitted dose curve; in most records, active means well fitted curve in the direction sought with a large enough effect; inconclusive means small, poorly fitted or top-dose-only effect, or another doubt; inactive means no such curve, though single readings can be large; an effect the other way counts as inactive or inconclusive.

SMILES	ALOX12 inhib	IMPase Li inh	15-hLO-2 inh	IMPase inh
COc1cc(-c2nnc(COc3ccc4cc(Br)ccc4c3)o2)cc(OC)c1OC	i	14µM	i	?
COc1ccccc1-c1nnc(NC(=O)OCC(C)C)s1	i	11µM	i	i
COc1ccc(Oc2ncc3nc(-c4ccc(OC)cc4)c(=O)n(C)c3n2)cc1	nt	i	i	nt
CCCNC(=O)[C@H]1O[C@@H]1C(=O)N[C@H](C(=O)N1CCC[C@H]1C(=O)OC)[C@@H](C)CC	nt	i	nt	nt
O=C(CCn1c(=O)[nH]c2ccsc2c1=O)NCCc1ccc(Cl)cc1	i	i	i	i
CCCSC1=N/C(=C\C=C\c2ccco2)C(=O)S1	?	i	25.1µM	i
Cc1cc(NC(=O)CSc2nc(C(C)C)nc3ccccc23)no1	i	13µM	i	i
O=c1c2[nH]c3ccccc3c2ncn1CCCn1ccnc1	i	i	i	i
COc1cc2c(cc1OC)-c1cc3cc(OC)c(OC)cc3c(=O)n1CC2	nt	i	nt	nt
COc1ccccc1CNC(=O)CSc1nc(N)c(C#N)c(-c2cccs2)c1C#N	i	3.5µM	i	i
O=c1c2[nH]c3ccc(Br)cc3c2ncn1CCCn1ccnc1	i	5.6µM	i	i
Cc1ccc(-n2sc3ccccc3c2=O)cc1S(=O)(=O)N1CCCCC1	3.2µM	i	0.63µM	i
COc1ccc(C(=O)C2C3C4COC(O4)C(=O)C3C3C=Cc4ccccc4N32)c(OC)c1 (centres undefined)	i	i	i	i
COc1ccc(OC)c(-c2nnc(NC(=O)C(C)Sc3nncn3C)s2)c1 (centres undefined)	i	i	i	i
CCOc1cccc(-c2nnc(SCC(=O)Nc3cc(OC)cc(OC)c3)n2N)c1	i	25µM	i	i
c1ccc2sc(SN3CCOCC3)nc2c1	i	i	20µM	i
Nc1ncnc2c1ncn2[C@@H]1O[C@H](COP(=O)(O)OP(=O)(O)O)[C@@H](O)[C@H]1O	i	?	i	i
COc1ccc2c3c(cccc13)C(=O)N(O)C2=O	i	i	nt	nt
CCc1cccc(NC(=O)CSC2=NS(=O)(=O)c3ccccc32)c1	i	i	5µM	i
CCOC(=O)c1c(NC(=O)CCCOc2ccc(C)cc2)sc2c1CCC(C)C2 (centres undefined)	nt	nt	nt	i
CC(C)[C@@H]1C(=O)N(S(C)(=O)=O)[C@H]2CCN(C(=O)/C=C\CN3CCCCC3)[C@@H]12	i	i	i	i
CCOc1ccccc1N1C(=O)CC(Nc2ccc(N3CCOCC3)cc2)C1=O (centres undefined)	?	i	15.8µM	i
CC(=O)C1=C(O)C(=O)N(c2cccnc2)C1c1ccc(Cl)cc1 (centres undefined)	i	6.31µM	i	i
CCOc1cccc(NC(=O)CSc2nc(C)c3c(c2C#N)CCCC3)c1	i	4µM	i	?
Cc1cc(=O)oc2cc(NC(=O)c3cc4ccccc4o3)ccc12	i	2µM	?	i
SMILES	ALOX12 inhib	IMPase Li inh	15-hLO-2 inh	IMPase inh
COc1ccc(Cl)cc1C(=O)Nc1nc2ccc(S(C)(=O)=O)cc2s1	nt	13µM	nt	nt
O=C(CSc1ncnc2c1oc1ccccc12)NCc1ccc(F)cc1	i	25µM	i	i
CC(=O)c1cccc(NC(=O)CCS(=O)(=O)c2cc(Br)cc3c2N(C(=O)C2CC2)CC3)c1	nt	nt	nt	i
O=C(O)Cc1sc(-c2ccccc2Cl)nc1-c1ccccc1	nt	5µM	nt	nt
O=[N+]([O-])c1ccccc1C1Nc2cccc3cccc(c23)N1	i	i	?	i
COc1cccc(-c2cc(C(F)(F)F)n3nc(-c4ccc(C)cc4)cc3n2)c1	nt	nt	nt	i
Cn1c(C(=O)Nc2ccc3c(c2)OCO3)cc2c(=O)n(C)c3ccccc3c21	i	i	i	i
COc1ccc(Oc2nc(SC)nc3ccccc23)cc1	i	10µM	i[11.4 µM]	i[1.84 µM]
O=C(NC(=S)Nc1ccc(N2CCCCC2)c(Cl)c1)c1ccc2c(c1)OCCO2	?	i	10µM	i
O=C(/C=C1\NC2(CCCC2)Cc2ccccc21)C(=O)N/N=C/c1ccc(O)c(O)c1	0.89µM	i	nt	nt
CC12CC3(C)CC(C)(C1)CC(C(=O)NC(=S)N1CCOCC1)(C2)C3	?	i	?	i
CCCCC(=O)Nc1nc(C)c(C(C)=O)s1	i	i	i	i
O=c1c2oc3ccccc3c2[nH]c(=S)n1-c1ccccc1	i	8.9µM	nt	?
Cc1cnc(CNc2ncncc2-c2c(C)noc2C)cn1	nt	i	i	nt
O=C(NC(=S)Nc1ccccc1N1CCCC1)c1ccc(-c2cccc([N+](=O)[O-])c2)o1	?	i	7.94µM	i
O=C(NC(=S)Nc1ccccc1N1CCCCC1)c1ccc(-c2cccc([N+](=O)[O-])c2)o1	i	i	25.1µM	i
O=C1OC2(c3ccc(O)cc3Oc3cc(O)ccc32)c2c1c(-c1ccccc1)c(-c1ccccc1)c(-c1ccccc1)c2-c1ccccc1	?	i	i[11.4 µM]	nt
COC(=O)[C@@H](NC(=O)O[C@@H]1C(=O)c2cc(Br)ccc2O[C@H]1c1ccc2c(c1)OCO2)C(C)C	nt	i	nt	nt
CC(=O)c1sc(NC(=O)COc2ccc(C(C)C)c(C)c2)nc1C	nt	11µM	nt	nt
c1ccc(-c2cnc(-c3ccc(-c4ncc(-c5ccccc5)o4)cc3)o2)cc1	i[11.4 µM]	i	i[11.4 µM]	nt
Cc1ccc(C)c2[nH]c(=O)c(CN(Cc3ccco3)S(=O)(=O)c3ccc4c(c3)OCCO4)cc12	i	i	i	i
C=C(C)C(=O)Nc1nnc(-c2ccccc2C)s1	nt	i	nt	nt
COc1ccc(OCC(=O)Nc2ccc(O)c(-c3nc4ccccc4s3)c2)cc1	nt	nt	nt	i
Cc1cccc(OCC(=O)NC(=S)N2CCCc3ccccc32)c1	i	i	20µM	i
N#Cc1cccc(-c2ccc3ncnc(NCc4ccccc4)c3c2)c1	nt	i	i	nt
SMILES	ALOX12 inhib	IMPase Li inh	15-hLO-2 inh	IMPase inh
S=c1nc[nH]c2c1[nH]c1ccccc12	i	4.5µM	i	?
O=[N+]([O-])c1ccc(NNC(=S)Nc2ccccc2)cc1	?	i	3.98µM	i
COc1ccc(-c2cc(-c3cccs3)c(C#N)c(SCC(=O)NCc3ccccc3OC)n2)cc1	i	?	i	i
CCCn1c(-c2ccc(F)cc2)nc2c(NCCCN3CCCCC3C)nc(C)nc21 (centres undefined)	i	i	i	nt
Cc1ccc(S(=O)(=O)NCC(=O)OCC(=O)c2ccc(Br)s2)cc1	i	10µM	i	?
Nc1ccc(N=Nc2ccc(-c3ccc(O)cc3)cc2)c2ccc(S(=O)(=O)O)cc12	i[11.4 µM]	i	2.5µM	nt
O=C1NC(O)=NC1(c1ccccc1)c1ccccc1	i	i	i	i
Nc1c(C(=O)C2CC2)sc2nc(-c3ccccc3)cc(C(F)(F)F)c12	i	13µM	nt	i
O=C(Cc1sc(-c2ccccc2)nc1-c1ccccc1)Nc1ccccc1	i	i	i	i
N#Cc1cccc(NC(=O)CSc2ccc3c4c(cccc24)C(=O)c2ccccc2-3)c1	i	?	13µM	i
CC(=O)/C=C(\C)Nc1ccc(-c2cnc(-c3ccccc3)o2)cc1	i	8.9µM	i	?
O=C(CSc1nnnn1-c1ccccc1)CC(=O)Nc1ccc(Cl)cc1	10µM	i	i	i
O=C(COC(=O)CSc1ccc2ccccc2c1Br)NC1CC1	nt	10µM	nt	nt
